Results on 58 compounds are retold here after PubChem BioAssay AID652105 (National Center for Advancing Translational Sciences (NCATS), 2013).

About 4,100 (1.2%) of roughly 330,000 compounds were called active. About 2% were inconclusive and are not listed. How the source made its calls: active means max response of -50% or lower; inconclusive means between -30% and -50%; inactive means -30% or higher. For the sample, actives were picked, then their nearest neighbours and some compounds at random.
On the % scale 0 is the no-effect control and ±100 the full control effect.

For this assay, the target named is Phosphatidylinositol 5-phosphate 4-kinase type-2 alpha (Homo sapiens) (UniProt P48426). The experiment in a line: qHTS for Inhibitors of phosphatidylinositol 5-phosphate 4-kinase (PI5P4K). Further: value at the top dose of about 77 µM. The following applies: PI5P4Kalpha enzyme, ADP-Glo luminescence, 60 min; hits give low values. In outline: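 qHTS, 1536-well: enzyme/substrate mix, compound by pin tool, 5 microM ATP final; RT 60 min; ADP-Glo reagents 1 (45 min) then 2 (30 min); luminescence.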
Chain of Phosphatidylinositol 5-phosphate 4-kinase type-2 alpha (Homo sapiens) (P48426 whole entry, looked up): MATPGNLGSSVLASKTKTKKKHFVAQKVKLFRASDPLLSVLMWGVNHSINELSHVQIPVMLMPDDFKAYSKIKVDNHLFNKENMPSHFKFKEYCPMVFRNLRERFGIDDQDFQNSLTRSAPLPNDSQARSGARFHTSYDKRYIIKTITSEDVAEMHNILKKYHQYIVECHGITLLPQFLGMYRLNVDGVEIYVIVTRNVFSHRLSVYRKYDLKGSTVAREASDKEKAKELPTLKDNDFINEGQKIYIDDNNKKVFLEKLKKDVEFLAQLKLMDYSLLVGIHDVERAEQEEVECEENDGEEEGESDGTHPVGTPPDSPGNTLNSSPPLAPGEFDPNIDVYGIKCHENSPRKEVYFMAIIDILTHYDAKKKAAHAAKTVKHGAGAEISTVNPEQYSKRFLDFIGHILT
Take `CC(Sc1nnnn1C1CCCCC1)C(=O)O` (stereo not drawn): the max response is -91% (active).
Consider `Cc1[nH]c2ccccc2c1C(=O)c1cc([C@H](NC(=O)OC(C)(C)C)C(C)C)sc1N`, for which the max response is 2.87% (inactive).
Turning to `O=C1NC[C@H](CCCCN2CCN(CCc3ccccc3)C(=O)C2=O)N(CC2CCCCC2)C1=O`, the max response was -2.74% (inactive).
For the compound `CN1CCN(/N=C/c2ccc(-c3ccc([N+](=O)[O-])cc3)o2)CC1`, the max response is -0.908% (inactive).
In the case of `Cc1ccc(Cn2c(C)nc3c(c2=O)c2nc4ccccc4nc2n3Cc2ccco2)cc1`, the max response was -62.3% (active).
For `Cc1cccnc1C(NC(=O)C1CCN(Cc2ccc(Cl)c(Cl)c2)CC1)c1ccc(Cl)cc1` (stereo not drawn), the max response is 13.1% (inactive).
Take `O=Cc1cn(CCOc2ccc(F)cc2)c2ccccc12`: the max response was 7.27% (inactive).
Then `CCN1CCCC1CNC(=O)c1ccc2c(c1)NC(=O)/C(=C\c1ccccc1F)S2` (stereo not drawn), with -0.909% (inactive); and `Cc1ccc(C(=O)Nc2ccc3c(c2)OCO3)cc1S(=O)(=O)N1CCCCC1`, with 0.934% (inactive).
For the compound `CC1(C(=O)NCc2ccc3c(c2)OCO3)CCN1C(=O)Cc1cccc2ccccc12` (stereo not drawn), the max response was 1.27% (inactive).
In the case of `COc1ccc(C(=O)N2CCCCC2c2cc(C(=O)Nc3ccc(F)c(Cl)c3)no2)cc1` (stereo not drawn), the max response was -6.25% (inactive).
In the case of `C#CCOCCOCCOCCNc1nc(N2CCN(C(=O)[C@H](C(C)C)n3cc(CCO)nn3)CC2)nc(N2CCN(C(=O)[C@H]([C@@H](C)CC)n3cc(CCCN=C(N)N)nn3)CC2)n1`, the max response was -3.39% (inactive).
As for `CN(C)C(=O)c1cccc(-c2cnc3c(NC=O)cc(-c4ccc(C(=O)N5CCOCC5)cc4)cn23)c1`, the max response was -13.4% (inactive).
As to `C=CCn1cnc2scc(-c3ccccc3)c2c1=O`, the max response is -1.04% (inactive).
Then `CCC(=O)N1Cc2cc(C(=O)NCc3cccc(F)c3)nc(-c3cccc(C4=CCCC4)c3)c2[C@H]1CCO`, with -0.668% (inactive); and `CCCCCCCCN1C(=O)[C@H](CC(=O)NCC23CC4CC(CC(C4)C2)C3)C[C@@]2(C(=O)OC)CCCCC=C12`, with 8.08% (inactive).
As for `COc1ccc(-c2cc3c(c4c2ccn4C)C2CCC3C2)cn1` (stereo not drawn), the max response was 19.1% (inactive).
As for `O=C1c2ccccc2S(=O)(=O)c2cc(N3CCN(c4ccccn4)CC3)ccc21`, the max response is 1.24% (inactive).
With `COc1ccc(-n2nnnc2-c2nc3ccccc3s2)cc1`, the max response was 11.9% (inactive).
To `CN1CCN(c2ccc(NC(=O)c3cc(Cl)c4c(c3)OCCO4)cc2)CC1` belongs 3.06% (inactive).
With `CCCc1[nH]nc2c1C(c1ccc(OC)c(Cn3nc(C)c(Br)c3C)c1)C(C#N)=C(N)O2` (stereo not drawn), the max response was -0.298% (inactive).
Regarding `O=C(c1ncn2c1c(=O)[nH]c1ccccc12)N1CCc2ccccc2C1`, the max response is -1.33% (inactive).
Consider `CC(=O)Nc1cccc(-c2cc(NC=O)c3ncc(-c4ccc(F)c(Cl)c4)n3c2)c1`, for which the max response was -70.3% (active).
As for `CCOC(=O)C(Sc1ncc(C#N)c(N)n1)C(C)C` (stereo not drawn), the max response is -50.3% (active).
To `C[C@H]1CN([C@@H](C)CO)C(=O)CCCn2nncc2CO[C@@H]1CN(C)S(=O)(=O)c1cccc(C#N)c1` belongs 8.11% (inactive).
Turning to `CCCc1nc2c3ccccc3ccn2c1Cc1ccccc1C(F)(F)F`, the max response is -0.571% (inactive).
For the compound `Fc1cccc(Cc2c(-c3ccc(Cl)cc3)nc3ccc(Cl)cn23)c1`, the max response was 1.89% (inactive).
Then `CCOC(=O)c1sc(=S)n2c1[nH]c(=O)c1ccc(C(=O)OC)cc12`, with -52.6% (active).
As for `CCOc1ccc(CCNC(=O)COC(=O)c2ccc(C)c(S(=O)(=O)N3CCOCC3)c2)cc1OCC`, the max response is -2.07% (inactive).
Then `O=C1NN(c2ccccc2)C(=O)/C1=C/c1ccc(-c2cccc(C(=O)O)c2)o1`, with -59.1% (active); and `O=C(CCc1ccccc1)Nc1nn[nH]n1`, with -6.47% (inactive); and `CC1(Cc2ccccc2C#N)C(=O)Nc2ccc(-c3ccc4[nH]ccc4c3)cc21` (stereo not drawn), with -19.1% (inactive).
As for `C=CCn1c(=S)[nH]c2scc(-c3ccco3)c2c1=O`, the max response is -84.2% (active).
`COc1ccc(CNC(=O)c2ccc(-c3cccnc3)c3ccoc23)cc1OC`: the max response is 0.62% (inactive).
In the case of `Cc1nn(CC(=O)N/N=C/c2ccc(F)cc2)c(C)c1[N+](=O)[O-]`, the max response is -2.33% (inactive).
Take `COc1ccc(-c2cc3nc(NCCOc4ccccc4)ccn3n2)cc1`: the max response is 23.5% (inactive).
In the case of `COc1cccc(-c2cnc3c(NC(C)=O)cc(-c4cc(F)ccc4OC)cn23)c1`, the max response was 0.465% (inactive).
For `CCN(CCN(C)C)C(=O)c1ccc2nc(C)c(N(C)C(=O)CCc3ccccc3)n2c1`, the max response was 10.1% (inactive).
As for `COc1cccc(NC(=O)NCCN2CCCCC2)c1`, the max response was 3.3% (inactive).
`O=C1CCCC(O)=C1N=Nc1ccc(S(=O)(=O)N2CCOCC2)cc1`: the max response was -20.1% (inactive).
Take `C[C@@H]1CN([C@@H](C)CO)C(=O)CCCn2nncc2CO[C@@H]1CN(C)S(=O)(=O)c1ccc(-c2ccccc2)cc1`: the max response was -0.942% (inactive).
Regarding `Cc1ccc(Cc2c(-c3ccco3)nc3ccc(Cl)cn23)cc1`, the max response is -53.8% (active).
Regarding `COc1cccc(/C=N/NC(=O)c2[nH]nc3c2CCc2ccccc2-3)c1O`, the max response was -53% (active).
Then `COc1ccc(OC)c(C(O)c2ncc(-c3cccc(C(F)(F)F)c3)[nH]2)c1` (stereo not drawn), with -2.56% (inactive); and `CCCCNC(=O)C[C@@H]1C[C@@]2(C(=O)OCC)CCC=C2N(Cc2ccco2)C1=O`, with -0.539% (inactive); and `CN(C(=O)COC(=O)c1cc(-c2ccco2)nc2ccccc12)C1CCS(=O)(=O)C1` (stereo not drawn), with -66.2% (active).
As to `CCc1nc2c(OCCc3cccc(OC)c3)cccn2c1N(C)C(=O)c1ccc(C)cc1`, the max response is 2.18% (inactive).
Consider `C#Cc1ccc(NC(=O)C2(C)CCN2C(=O)Cc2ccc(-c3ccccc3)cc2)cc1` (stereo not drawn), for which the max response is 26.3% (inactive).
As to `CCOc1ccc(NC(=O)CCNC(=O)c2ccc(Br)cc2)cc1`, the max response was -0.675% (inactive).
As to `Cc1sc2nc(CSCC(=O)NC3CCCCC3)[nH]c(=O)c2c1C`, the max response was -13.2% (inactive).
Then `CC(=O)NCC(=O)N(Cc1ccco1)C1(C(=O)NC2CCCC2)CCCCC1`, with 1.69% (inactive); and `O=C1[C@H]2[C@@H](c3ccc(C(F)(F)F)cc3)N[C@]3(CCCN(Cc4ccc(Cl)cc4)C3=O)[C@H]2C(=O)N1Cc1ccccc1`, with 6.21% (inactive).
With `CC(C)C[C@@H]1COc2cc(N3CCC[C@@H]3CO)ccc2S(=O)(=O)N1`, the max response is 2.99% (inactive).
On to `Cc1ccccc1C1=NC(C(F)(F)F)(C(F)(F)F)c2c(n(-c3ccc(F)cc3)c(=O)[nH]c2=O)N1`, for which the max response is -8.19% (inactive).
Regarding `Cc1cccc(CNC(=O)c2sc(=O)n(Cc3ccccc3C)c2C)c1`, the max response was 0.532% (inactive).
As for `Cc1ccc(/C=C/C(=O)Nc2ccc([N+](=O)[O-])c(NC(=O)/C=C/c3ccc(C)o3)c2)o1`, the max response was -71.8% (active).
As to `Nc1ccccc1SC(C[N+](=O)[O-])c1ccccc1` (stereo not drawn), the max response is -75.7% (active).
For `CCOC(=O)c1ccn(S(=O)(=O)c2ccc(C)cc2)c1-c1ccccc1`, the max response is 12.7% (inactive).
